Sfp inh: blocks B. subtilis Sfp PPTase activity; 310,000 compounds, 3.5% hits; Q9F4F7; Potency, µM, for the others: largest response in the series, negative = inhibition, most hits filed as inhibitors; AID 1490; Biochemical Sfp PPTase activity, qHTS;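 further: the enzyme is Sfp with the accession as filed and its product quenches rhodamine fluorescence; 0% = enzyme reaction without inhibitor and -100% = no enzyme wells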
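Reaction rates are the 30-min fluorescence difference (ex 525, em 598 nm) in wells containing 15 nM Sfp, 5 uM rhodamine-CoA and 12.5 uM BHQ-2-YbbR at pH 7.6 with 10 mM MgCl2.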
L3MBTL1 block: inhibitors of human L3MBTL1; Q9Y468; AID 485360; 230,000 compounds, 0.66% hits; AlphaScreen L3MBTL1–H3K9me1 peptide binding; Potency, µM (doses to about 57.1 µM), without a hit: top-dose activity, negative = inhibition, actives largely listed as inhibitors; further: on the % scale 0 is the no-effect control and ±100 the full control effect; nearly all actives have a fitted effect of over 60% in size
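AlphaScreen proximity signal between nickel-chelate acceptor and streptavidin donor beads (final 10 ug/mL) reports binding of 50 nM L3MBTL1 to 75 nM biotin-H3 K9me1 peptide; complex incubated with compounds 30 min at room temperature; cefsulodin titration as control.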
HP1b chromo inh: blocks HP1-beta chromodomain binding to methylated histone tails | 390,000 compounds, 0.56% hits | Potency, µM (highest dose often 114 µM), inactives show top-dose activity change, negative = inhibition, hits mostly inhibitors | AID 540317 | AlphaScreen HP1-beta / biotin-H3K9me3 peptide binding | P83916; further: nearly all actives have a fitted effect of over 70% in size
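Compound inhibition of the preformed complex between 50 nM HP1-beta and 50 nM biotinylated H3K9me3 peptide was read by AlphaScreen. Buffer was PBS pH 7.4 with 0.01% Tween-20. Incubations ran 30 min at room temperature, with 10 ug/mL donor/acceptor beads.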
G9a block: blocks human histone lysine methyltransferase G9a; Q96KQ7; G9a H3K9 monomethylation, AlphaScreen, 2 h; Potency, µM (highest dose often 102 µM), for inactives: at the top dose activity, negative = inhibition, most hits filed as inhibitors; 350,000 compounds, 8.8% hits; AID 504332; further: on the % scale 0 is the no-effect control and ±100 the full control effect; nearly all actives have a fitted effect of over 75% in size
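Methyltransferase reactions run at room temperature for 2 h (20 nM enzyme, 500 nM biotin-H3K9 peptide, 20 uM SAM) after a 15 min compound preincubation; product detected by AlphaScreen beads and anti-H3K9me1 antibody.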
JMJD2A Tudor inh: inhibitors of human JMJD2A Tudor domain | AlphaScreen JMJD2A-Tudor / H3K4me3 peptide binding | Potency, µM (doses to about 114 µM), for the others: at the top dose activity change, negative = inhibition, most hits filed as inhibitors | 390,000 compounds, 4.4% hits | AID 504339; further: on the % scale 0 is the no-effect control and ±100 the full control effect; nearly all actives have a fitted effect of over 50% in size
BAZ2B block: BAZ2B (human) inhibition; AlphaScreen BAZ2B-H3K14Ac peptide displacement; Potency, µM (highest dose often 114 µM), without a hit: top-dose activity change, negative = inhibition, actives largely listed as inhibitors; 360,000 compounds, 4.4% hits; AID 504333; further: on the % scale 0 is the no-effect control and ±100 the full control effect; nearly all actives have a fitted effect of over 60% in size
Target sequence (Q9UIF8 whole entry, looked up): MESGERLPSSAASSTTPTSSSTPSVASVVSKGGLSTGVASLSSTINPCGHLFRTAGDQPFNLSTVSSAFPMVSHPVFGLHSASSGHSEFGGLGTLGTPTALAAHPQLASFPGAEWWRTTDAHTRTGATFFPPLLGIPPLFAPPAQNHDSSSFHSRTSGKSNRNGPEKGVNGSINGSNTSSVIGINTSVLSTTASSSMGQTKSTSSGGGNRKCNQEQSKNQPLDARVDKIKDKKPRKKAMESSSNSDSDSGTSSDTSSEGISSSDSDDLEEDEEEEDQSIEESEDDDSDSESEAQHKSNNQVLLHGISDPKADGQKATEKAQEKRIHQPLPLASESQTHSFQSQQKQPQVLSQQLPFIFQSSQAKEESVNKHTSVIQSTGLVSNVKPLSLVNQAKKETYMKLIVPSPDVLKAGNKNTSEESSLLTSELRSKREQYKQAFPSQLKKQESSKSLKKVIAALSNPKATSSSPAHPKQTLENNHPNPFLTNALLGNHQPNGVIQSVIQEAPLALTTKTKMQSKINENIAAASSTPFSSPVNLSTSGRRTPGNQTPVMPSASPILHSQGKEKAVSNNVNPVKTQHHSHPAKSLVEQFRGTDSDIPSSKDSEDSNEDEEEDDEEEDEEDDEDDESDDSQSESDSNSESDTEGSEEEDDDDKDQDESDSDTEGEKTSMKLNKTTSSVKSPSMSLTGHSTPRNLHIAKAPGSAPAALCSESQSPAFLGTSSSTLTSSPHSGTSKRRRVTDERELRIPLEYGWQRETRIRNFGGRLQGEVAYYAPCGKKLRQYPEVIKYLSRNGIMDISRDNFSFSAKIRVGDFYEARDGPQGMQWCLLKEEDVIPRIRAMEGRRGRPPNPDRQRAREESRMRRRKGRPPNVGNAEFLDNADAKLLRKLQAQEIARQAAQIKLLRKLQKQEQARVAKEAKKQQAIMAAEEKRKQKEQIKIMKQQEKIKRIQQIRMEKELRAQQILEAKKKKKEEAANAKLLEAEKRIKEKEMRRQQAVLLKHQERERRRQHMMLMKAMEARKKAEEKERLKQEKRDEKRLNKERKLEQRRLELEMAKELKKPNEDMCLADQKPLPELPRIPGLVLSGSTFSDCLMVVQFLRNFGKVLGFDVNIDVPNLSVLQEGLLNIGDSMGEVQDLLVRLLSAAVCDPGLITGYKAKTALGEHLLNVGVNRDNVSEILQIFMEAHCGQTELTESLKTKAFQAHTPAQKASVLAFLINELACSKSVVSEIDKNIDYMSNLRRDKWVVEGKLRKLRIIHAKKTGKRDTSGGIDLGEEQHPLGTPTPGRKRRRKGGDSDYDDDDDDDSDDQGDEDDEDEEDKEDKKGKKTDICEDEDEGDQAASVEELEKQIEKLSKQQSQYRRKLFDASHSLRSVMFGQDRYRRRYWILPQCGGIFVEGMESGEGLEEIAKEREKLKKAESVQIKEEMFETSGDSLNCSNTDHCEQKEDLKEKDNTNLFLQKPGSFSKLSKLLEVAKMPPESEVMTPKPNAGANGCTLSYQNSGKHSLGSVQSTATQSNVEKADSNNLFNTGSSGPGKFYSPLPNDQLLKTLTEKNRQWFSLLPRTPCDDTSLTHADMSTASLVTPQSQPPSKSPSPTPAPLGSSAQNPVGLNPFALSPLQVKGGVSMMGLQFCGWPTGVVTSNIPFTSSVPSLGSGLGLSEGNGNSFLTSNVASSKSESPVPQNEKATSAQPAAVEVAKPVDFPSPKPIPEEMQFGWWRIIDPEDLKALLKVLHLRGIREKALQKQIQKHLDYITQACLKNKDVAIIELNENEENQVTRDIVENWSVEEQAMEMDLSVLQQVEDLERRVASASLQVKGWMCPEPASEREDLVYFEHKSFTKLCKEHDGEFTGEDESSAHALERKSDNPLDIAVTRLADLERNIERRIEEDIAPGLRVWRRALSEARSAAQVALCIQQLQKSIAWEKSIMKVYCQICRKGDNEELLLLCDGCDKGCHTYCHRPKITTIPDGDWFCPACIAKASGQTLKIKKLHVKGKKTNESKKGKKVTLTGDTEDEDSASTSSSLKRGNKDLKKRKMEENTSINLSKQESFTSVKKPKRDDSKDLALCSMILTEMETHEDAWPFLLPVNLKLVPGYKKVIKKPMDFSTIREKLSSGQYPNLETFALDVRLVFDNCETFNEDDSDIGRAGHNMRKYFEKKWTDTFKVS
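Inhibition is scored as reduced AlphaScreen emission. The BAZ2B/b-H3(5-23)K14Ac complex (50 nM each) in PBS pH 7.4, 0.01% Tween-20 meets compound (up to 110 uM) for 30 min at RT before bead addition.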
* = called active by the depositor; ? = inconclusive; . = no result given; [ ] = another dose, or the depositor's remark. Only some compounds are listed: those with a hit (about 12% of all), similar ones and a draw of the others. The call rests on the fitted dose curve; in most records, active means well fitted curve in the direction sought with a large enough effect; inconclusive means small, poorly fitted or top-dose-only effect, or another doubt; inactive means no such curve, though single readings can be large; an effect the other way counts as inactive or inconclusive. Potency means the concentration at half of the fitted maximal effect.

SMILES	Sfp inh	L3MBTL1 block	HP1b chromo inh	G9a block	JMJD2A Tudor inh	BAZ2B block
Brc1cccc(CSc2nnc(-c3ccncc3)o2)c1	9%	.	58%	45µM*	4%	27%
CCOC(=O)N1CCN(Cc2nc3cc(NC(=O)c4ccccc4OC)ccc3n2C(C)C)CC1	.	.	24%	?	50µM*	79µM*
Cc1ccccc1OCC(=O)Nc1ccccc1N1CCCCC1	?	30%	140%	?	71%	.
Cc1nc(SCC(=O)N(CC(C)C)C2CCS(=O)(=O)C2)c(C#N)c(C)c1C (stereo unspecified)	.	-3%	40%	50µM*	-6%	10%
CC(C)=CCN1CCN(Cc2cccnc2)CC1CCO (stereo unspecified)	22%	1%	11%	19%	-5%	-12%
Cc1ccc(C(=O)Nc2sc3c(c2C#N)CCCCC3)cc1C	?	6%	18%	-31%[59 µM]	11%	1%
COC(=O)CN1C(=O)[C@@H]2[C@H](C1=O)[C@@H]1CC(C(=O)OC)=C[C@@H](C(=O)OC)C3C1=C(C(=O)C31CCCCC1)[C@@H]2C (stereo partly specified)	-9%	.	5%	.	-17%	.
c1ccc(CCCN2CCOCC2)cc1	-24%	1%	?	50µM*	20µM*	?
O=C(COC(=O)[C@H](Cc1c[nH]c2ccccc12)NC(=O)c1ccc(Cl)cc1)Nc1ccc2c(c1)OCO2	26%	.	-13%	?	?	56µM*
CCCC(=O)OCCNc1cc(Sc2nc3ccccc3[nH]2)c2nonc2c1[N+](=O)[O-]	10µM*	0%	?	?	79µM*	?
CCOc1ccc(N2CC(NC(=O)c3ccc(S(=O)(=O)N4CCCC4)cc3)CC2=O)cc1 (stereo unspecified)	.	.	0%	0%[59 µM]	-15%	1%
Cc1cc(C=O)c(C)n1-c1ccc(N2CCCCC2)c([N+](=O)[O-])c1	18%	1%	?	13µM*	35µM*	40µM*
Cc1cc(C)c(-c2csc(NC(=O)C3=COCCO3)n2)c(C)c1	.	14%	19%	?	-25%	-21%
C=CCSC1=N/C(=C\c2ccc3c(c2)OCO3)C(=O)S1	-17%	13%	117%	-10%	50%	49%
Cc1ccc(CC2SC(N)=NC2=O)cc1 (stereo unspecified)	-9%	-3%	55%	16%	-23%	-39%
O=[N+]([O-])c1ccc(C(O)CN2CCOCC2)cc1 (stereo unspecified)	-3%	.	-12%	10%	-11%	-3%
CCc1ccc(/C(C)=N/NC(=O)CNC(=O)/C=C/c2ccco2)cc1	.	.	22µM*	.	22µM*	.
Cc1cc(Nc2ccc3ccccc3c2)n2ncnc2n1	-11%	3%	-9%	16µM*	-30%	-33%
Cc1csc2nc(COc3ccc(NC(=O)c4ccccc4F)cc3)cc(=O)n12	.	.	42%	?	-35%	-24%
COC(=O)c1ccccc1S(=O)(=O)Nc1ccc2cn[nH]c2c1	-2%	3%	49%	45µM*	0%	-3%
CNC(=O)C(=O)Nc1c(O)c2ccccc2[nH]c1=O	22µM*	.	27%	.	-15%	-12%
O=C(Nc1nnc(S(=O)(=O)N2CCCc3ccccc32)s1)c1ccccc1Cl	.	.	7%	-1%[59 µM]	-8%	1%
O=C(O)c1ccc2c3c(ncnc13)-c1ccccc1C2=O	-11%	1%	24%	1.4µM*	?	-5%
Cc1cc(=O)[nH]c(SCCOc2ccc3c(c2)CCC3)n1	-2%	.	34%	7%[59 µM]	-13%	7%
N#Cc1ccccc1NS(=O)(=O)c1cc2c3c(c1)CCC(=O)N3CCC2	.	7%	33%	?	0%	-32%
SMILES	Sfp inh	L3MBTL1 block	HP1b chromo inh	G9a block	JMJD2A Tudor inh	BAZ2B block
COc1cc(/C=N/Nc2ccc(F)cc2F)cc(OC)c1O	-39%	-17%	?	1.6µM*	79µM*	?
O=Cc1cc2cc3c(cc2nc1Cl)OCCO3	2%	-1%	59%	-3%	-2%	-2%
C=CCNc1nc(-c2c(C)nc3sccn23)cs1	-16%	-12%	18%	28µM*	-30%	-11%
CCOc1ccc(CN2CCc3nc(Nc4ccc(OC)cc4OC)ncc3C2)cc1	.	.	-36%	?	50µM*	-37%
COc1ccc(NC(=O)CN(C)C(=O)c2cccnc2Sc2ccc(C)c(C)c2)cc1	.	-2%	5%	-17%	-17%	1%
COc1ccc(CCNCC(O)COc2cccc(Br)c2)cc1OC (stereo unspecified)	-17%	.	?	.	1µM*	50µM*
CN(C[C@H](Cc1ccccc1)N(C[C@H](Cc1cccc2ccccc12)N(CCc1ccccc1)N=O)N=O)N=O	5%	.	7%	?	?	71µM*
CCN1CCN(Cc2ccc(NC(=O)c3cc(NC(=O)c4cnn(-c5ccccc5)c4N)cc(OC)c3)cc2C(F)(F)F)CC1	-16%	.	-17%	?	?	?
CC(=O)Oc1ccc(C(=O)COC(=O)CNC(=O)COc2ccccc2C)cc1	.	.	10%[57 µM]	.	-5%[57.1 µM]	.
CC(C)(C)c1ccc(/C=N/Nc2cccc(C(=O)O)c2)cc1	13%	.	15%	28µM*	-33%	-24%
CCOc1ccccc1CN1CCCC(C(=O)Nc2cccc(-n3cccn3)c2)C1 (stereo unspecified)	-1%	.	61%	-7%	-21%	21%[57.1 µM]
COc1ccc(C(=O)c2oc3ccccc3c2N)cc1	79µM*	2%[11.4 µM]	52%	-7%[12.7 µM]	5%	9%
Cc1ccnc2c1ccc1ccccc12	14%	.	78%	65%	17%	43%
CN(C)/N=C/c1ccc(P(c2ccc(/C=N/N(C)C)o2)c2ccc(/C=N/N(C)C)o2)o1	9%	-14%	?	35µM*	18µM*	22µM*
COc1ccc(CC(=O)OCN2C(=O)c3ccccc3C2=O)cc1	6%	4%	48%	23%[59 µM]	11%	6%
O=C(O)/C=C/C(=O)NCCc1ccccc1	6%	.	32%	-1%	?	11%
Oc1ccc(C(=S)N2CCCCC2)cc1	50µM*	.	-21%	45µM*	-15%	0%
CCSc1ncc(Cl)c(C(=O)Nc2sc3c(c2C(=O)NCc2cccnc2)CCCC3)n1	-14%	1%	10%	26%[59 µM]	100µM*	5%

Bioassay records deposited in PubChem BioAssay by National Center for Advancing Translational Sciences (NCATS).
